# Test results: PubChem BioAssay (Tox21)
# Records with an inconclusive call do not appear. Entries that show only a call come without a potency. Values without a mark were called inactive. Calls of active or inactive are those of the source. Calls come from the whole dose curve; as a rule, active = well fitted curve in the direction sought with a large enough effect in the repeat runs; inconclusive = weak or mixed curves; inactive = no such curve, though single readings can be large; an effect the other way counts as inactive or inconclusive.
# Experiments:
# [1] = qHTS RealTime-Glo MT Cell Viability Assay in HepG2 cells - 40 hour (AID 1224870); note: nearly all actives have a fitted effect of over 50% in size
# Method in brief: (§1)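 HepG2 cells (600/well) mixed with RealTime-Glo MT reagent, settled 5 h at 37 C/5% CO2 before compound addition. Nonlytic NanoLuc luminescence from viable-cell prosubstrate reduction read repeatedly during 40 h treatment at 37 C.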
# [2] = A CellTox Green Cytotoxicity Assay to monitor cytotoxicity in HEK293 cells - 40 hour (AID 1224871); note: nearly all actives have a fitted effect of over 45% in size
# Method in brief: (§2)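 HEK293 cells, 600/well, were preincubated 5 hours and then exposed to compounds at 37 C for up to 40 hours. A cell-impermeant cyanine dye staining dead-cell DNA was read by fluorescence at 0, 8, 16, 24, 32 and 40 h time points.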
# [3] = qHTS RealTime-Glo MT Cell Viability Assay in HepG2 cells - 8 hour (AID 1224873); note: nearly all actives have a fitted effect of over 55% in size
# Method in brief: as §1
# [4] = qHTS RealTime-Glo MT Cell Viability Assay in HEK293 cells - 40 hour (AID 1224874); conditions: RealTime-Glo luminescence; max response: stronger effect = lower value; note: nearly all actives have a fitted effect of over 50% in size; note: potency is the fitted concentration of half-maximal effect
# Method in brief: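 600 cells/well were plated with the nonlytic NanoLuc/prosubstrate reagent, pre-incubated 5 h, then given 23 nL of compound in DMSO. Incubation at 37 C for 40 h, with luminescence from viable-cell-reduced substrate read repeatedly from 0 h.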
# [5] = A CellTox Green Cytotoxicity Assay to monitor cytotoxicity in HEK293 cells - 24 hour (AID 1224875); note: series mostly up to about 77 µM; nearly all actives have a fitted effect of over 45% in size
# Method in brief: as §2
# [6] = A CellTox Green Cytotoxicity Assay to monitor cytotoxicity in HepG2 cells - 16 hour (AID 1224876); note: nearly all actives have a fitted effect of over 45% in size
# Method in brief: (§3)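 HepG2 cells, 600/well, preincubated 5 h with CellTox Green dye, then exposed to Tox21 compounds in DMSO at 37 C for up to 40 h. Dead-cell DNA fluorescence read at the indicated time point.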
# [7] = qHTS RealTime-Glo MT Cell Viability Assay in HepG2 cells - 32 hour (AID 1224877); note: nearly all actives have a fitted effect of over 55% in size
# Method in brief: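 Tox21 10K library screened in qHTS format on HepG2 cells carrying RealTime-Glo reagents. Compounds were added after a 5 h preincubation, and the luminescent signal from continuous culture was measured repeatedly during 40 h treatment.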
# [8] = A CellTox Green Cytotoxicity Assay to monitor cytotoxicity in HepG2 cells - 24 hour (AID 1224878); note: nearly all actives have a fitted effect of over 45% in size
# Method in brief: as §3
# [9] = A CellTox Green Cytotoxicity Assay to monitor cytotoxicity in HepG2 cells - 40 hour (AID 1224879); note: nearly all actives have a fitted effect of over 40% in size
# Method in brief: as §3
# [10] = qHTS RealTime-Glo MT Cell Viability Assay in HEK293 cells - 16 hour (AID 1224872); note: top concentration of the series differs between compounds; nearly all actives have a fitted effect of over 50% in size
# Method in brief: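 Luminescence generated by NanoLuc from substrate produced by living HEK293 cells served as the viability signal. Each value reflects the reading at its stated time point during continuous 40 h compound exposure at 37 C.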
smiles,measurement,setting,value
CCCCCCOc1ccccc1C(N)=O,outcome,[1],inactive
same,Potency,[2],inactive
same,outcome,[3],inactive
same,Potency,[4],10.7 µM (active)
same,outcome,[5],inactive
same,outcome,[6],inactive
same,outcome,[7],inactive
same,outcome,[8],inactive
CCO[Si](CCCS)(OCC)OCC,outcome,[1],inactive
same,Potency,[2],inactive
same,outcome,[3],inactive
same,max response,[4],16.1%
same,outcome,[5],inactive
same,outcome,[6],inactive
same,outcome,[7],inactive
same,outcome,[8],inactive
same,Potency,[9],inactive
O=C(O)Cc1ccc(Cl)cc1Cl,Potency,[2],inactive
same,Potency,[10],inactive
same,max response,[4],-0.186%
same,outcome,[5],inactive
same,outcome,[7],inactive
COc1ccc(C2CNC(=O)C2)cc1OC1CCCC1 (stereo not drawn),outcome,[1],inactive
same,Potency,[2],inactive
same,Potency,[10],inactive
same,max response,[4],-17.5%
same,outcome,[5],inactive
same,outcome,[6],inactive
same,outcome,[8],inactive
same,Potency,[9],inactive
CC(=O)NCc1c(I)c(NC(C)=O)c(I)c(C(=O)O)c1I,outcome,[1],inactive
same,Potency,[2],inactive
same,Potency,[10],inactive
same,max response,[4],3.65%
same,outcome,[5],inactive
same,outcome,[7],inactive
CC(C)=CCOC(=O)c1ccccc1,outcome,[1],inactive
same,Potency,[10],inactive
same,outcome,[3],inactive
same,max response,[4],-0.369%
same,outcome,[5],inactive
same,outcome,[7],inactive
COc1ccc(S(=O)(=O)N2c3ccc(Cl)cc3[C@@](O)(c3ccccc3Cl)[C@H]2C(=O)N2CCC[C@@H]2C(N)=O)cc1OC,outcome,[1],inactive
same,Potency,[2],inactive
same,outcome,[3],inactive
same,outcome,[5],inactive
same,outcome,[6],inactive
same,outcome,[8],inactive
same,Potency,[9],inactive
CCCCOCCOC(=O)COc1nc(Cl)c(Cl)cc1Cl,outcome,[1],inactive
same,Potency,[2],inactive
same,Potency,[10],inactive
same,max response,[4],7.86%
same,outcome,[5],inactive
same,outcome,[6],inactive
same,outcome,[7],inactive
same,Potency,[9],inactive
O=C(O)Cc1cn(-c2ccccc2)nc1-c1ccc(Cl)cc1,outcome,[1],inactive
same,Potency,[2],inactive
same,Potency,[10],inactive
same,max response,[4],-3.35%
same,outcome,[5],inactive
same,outcome,[6],inactive
same,Potency,[9],inactive
N#Cc1ccc(C(=O)O)cc1,outcome,[1],inactive
same,Potency,[2],inactive
same,Potency,[10],inactive
same,max response,[4],3.59%
same,outcome,[5],inactive
same,outcome,[6],inactive
same,outcome,[8],inactive
same,Potency,[9],inactive
COC(=O)C1CC(=O)C(C(=O)OC)CC1=O (stereo not drawn),cytotoxicity increase,[2],1.85% [at 6.97 µM]
same,"activity change, negative = cytotoxicity",[10],7.32% [at 6.97 µM]
same,"viability change, negative = cytotoxic",[3],-14.8% [at 6.97 µM]
same,max response,[4],-0.164%
same,activity change,[5],2.42% [at 6.97 µM]
same,cytotoxicity increase,[6],-5.58% [at 6.97 µM]
same,"activity change, negative = cytotoxic",[7],12.6% [at 6.97 µM]
same,cytotoxicity,[8],-7.82% [at 6.97 µM]
same,cytotoxicity increase,[9],-13.2% [at 6.97 µM]
CC(S)C(=O)NCC(=O)O (stereo not drawn),outcome,[1],inactive
same,Potency,[10],inactive
same,outcome,[3],inactive
same,max response,[4],11.2%
same,outcome,[6],inactive
same,outcome,[7],inactive
same,outcome,[8],inactive
same,Potency,[9],inactive
COCCOC(=O)C1=C(C)NC(C)=C(C(=O)OC(C)C)C1c1cccc([N+](=O)[O-])c1 (stereo not drawn),Potency,[2],inactive
same,outcome,[5],inactive
same,outcome,[6],inactive
same,outcome,[8],inactive
same,Potency,[9],inactive
CC(=O)c1sc(C)nc1C,outcome,[1],inactive
same,Potency,[2],inactive
same,Potency,[10],inactive
same,max response,[4],-23.3%
same,outcome,[5],inactive
same,outcome,[7],inactive
same,outcome,[8],inactive
same,Potency,[9],inactive
CC(=O)Nc1cccc(C)c1,outcome,[1],inactive
same,Potency,[2],inactive
same,outcome,[5],inactive
same,outcome,[6],inactive
same,outcome,[7],inactive
same,outcome,[8],inactive
same,Potency,[9],inactive
Cc1cccc(C)c1OCC(C)N (stereo not drawn),outcome,[1],inactive
same,Potency,[2],inactive
same,Potency,[10],inactive
same,max response,[4],2.76%
same,outcome,[6],inactive
same,outcome,[7],inactive
same,outcome,[8],inactive
same,Potency,[9],inactive
COCCOCCOCCOCCOCCO,outcome,[1],inactive
same,Potency,[2],inactive
same,Potency,[10],inactive
same,max response,[4],0.969%
same,outcome,[5],inactive
same,outcome,[6],inactive
same,outcome,[7],inactive
same,Potency,[9],inactive
C=C(C)C1CCC(C)(O)CC1 (stereo not drawn),outcome,[1],inactive
same,Potency,[2],inactive
same,Potency,[10],inactive
same,max response,[4],2.04%
same,outcome,[6],inactive
same,outcome,[7],inactive
same,outcome,[8],inactive
same,Potency,[9],inactive
C#CC(C)N(C)C(=O)Nc1ccc(Cl)cc1 (stereo not drawn),outcome,[1],inactive
same,Potency,[2],inactive
same,outcome,[3],inactive
same,outcome,[5],inactive
same,outcome,[6],inactive
same,outcome,[7],inactive
same,outcome,[8],inactive
same,Potency,[9],inactive
Cc1cc(NC(=O)C2=C(O)c3ccccc3S(=O)(=O)N2C)no1,outcome,[1],inactive
same,Potency,[2],inactive
same,Potency,[10],inactive
same,max response,[4],4.93%
same,outcome,[6],inactive
same,outcome,[8],inactive
same,Potency,[9],inactive
COc1ccc2nc(SCc3ncc(C)c(OC)c3C)[nH]c2c1,outcome,[1],inactive
same,Potency,[2],inactive
same,outcome,[3],inactive
same,outcome,[6],inactive
same,outcome,[7],inactive
same,outcome,[8],inactive
same,Potency,[9],inactive
Nc1nnc(-c2cccc(Cl)c2Cl)c(N)n1,Potency,[2],inactive
same,outcome,[5],inactive
same,outcome,[6],inactive
same,outcome,[8],inactive
same,Potency,[9],inactive
Cc1c(I)c(=O)n(-c2ccccc2)n1C,outcome,[1],inactive
same,Potency,[2],inactive
same,Potency,[10],inactive
same,max response,[4],-1.2%
same,outcome,[5],inactive
same,outcome,[6],inactive
same,outcome,[8],inactive
same,Potency,[9],inactive
O=C1c2ccccc2C(=O)c2cc(S(=O)(=O)O)ccc21,outcome,[1],inactive
same,Potency,[2],inactive
same,outcome,[6],inactive
same,outcome,[7],inactive
same,outcome,[8],inactive
same,Potency,[9],inactive
BrCc1cccc(Oc2ccccc2)c1,outcome,[1],inactive
same,Potency,[2],inactive
same,Potency,[10],inactive
same,max response,[4],-9.91%
same,outcome,[6],inactive
same,outcome,[7],inactive
CN1CCN(CC(=O)N2c3ccccc3C(=O)Nc3cccnc32)CC1,"activity change, negative = cytotoxic",[1],3.53% [at 6.97 µM]
same,cytotoxicity increase,[2],-2.67% [at 6.97 µM]
same,"activity change, negative = cytotoxicity",[10],13.3% [at 6.97 µM]
same,max response,[4],6.66%
same,activity change,[5],-2.09% [at 6.97 µM]
same,cytotoxicity increase,[6],-11.9% [at 6.97 µM]
same,cytotoxicity increase,[9],-15.8% [at 6.97 µM]
CC(CN)CC(C)(C)CCN (stereo not drawn),outcome,[1],inactive
same,Potency,[2],inactive
same,Potency,[10],inactive
same,max response,[4],6.3%
same,outcome,[5],inactive
same,outcome,[6],inactive
same,outcome,[8],inactive
same,Potency,[9],inactive
CC(C)CCCCOC(=O)c1ccccc1C(=O)OCCCCC(C)C,outcome,[1],inactive
same,Potency,[2],inactive
same,Potency,[10],inactive
same,max response,[4],-1.41%
same,outcome,[6],inactive
same,outcome,[7],inactive
same,outcome,[8],inactive
same,Potency,[9],inactive
